From PubChem BioAssay (Tox21)
Results filed as inconclusive are left out. Calls of active or inactive are those of the source. Unless noted, the call rests on the fitted dose curve; in most records, active means well fitted curve in the direction sought with a large enough effect in the repeat runs; inconclusive means weak or mixed curves; inactive means no such curve, though single readings can be large; an effect the other way counts as inactive or inconclusive.

Tests used:
[1] = qHTS assay to identify small molecule antagonists of the estrogen receptor alpha (ER-alpha) signaling pathway using the BG1 cell line in the presence of 0.1 nM 17-beta-estradiol - cell viability counter screen (AID 1259241); further: nearly all actives have a fitted effect of over 40% in size
How it was run: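 CellTiter-Fluor read (30 min, 37C) on ER-alpha/ERE-luc VM7Luc4E2 cells; 22 hr compound treatment; agonist 0.1 nM E2 final; same-well multiplex.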

[2] = qHTS assay to identify small molecule antagonists of the androgen receptor (AR) signaling pathway using the MDA cell line in the presence of 0.5 nM R1881 - cell viability counter screen (AID 1259242); further: nearly all actives have a fitted effect of over 45% in size
How it was run: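 Live-cell protease activity was measured by CellTiter-Fluor fluorescence after 30 min. Before that, MDA-kb2 MMTV-luciferase cells had 16 hr at 37C without CO2, exposed to test compounds and 0.5 nM R1881 final.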

[3] = biological target: Androgen receptor (Homo sapiens) (UniProt P10275); assay: qHTS assay to identify small molecule antagonists of the androgen receptor (AR) signaling pathway using the MDA cell line in the presence of 0.5 nM R1881 (AID 1259243); further: nearly all actives have a fitted effect of over 50% in size
How it was run: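 Luminescent reporter readout (ONE-Glo, 30 min, room temperature) after 16 hr co-treatment of MDA-kb2 cells with test compounds and 0.5 nM R1881 final, at 37C without CO2. The MMTV-driven luciferase responds to both AR and GR.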

[4] = biological target: Estrogen receptor (Homo sapiens) (UniProt P03372); assay: qHTS assay to identify small molecule antagonists of the estrogen receptor alpha (ER-alpha) signaling pathway using the BG1 cell line in the presence of 0.1 nM 17-beta-estradiol (AID 1259244); further: nearly all actives have a fitted effect of over 50% in size
How it was run: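 Luciferase luminescence (ONE-Glo, 30 min at room temperature) was read after 22 hr at 37C exposure to compounds plus 17beta-estradiol at 0.1 nM final. Cells were VM7Luc4E2 with endogenous ER-alpha and an ERE-driven luciferase, pre-cultured 5 days in hormone-depleted medium.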

[5] = qHTS assay to identify small molecule HDAC inhibitors (AID 1259364); further: nearly all actives have a fitted effect of over 45% in size; further: potency means the concentration at half of the fitted maximal effect
How it was run: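 Luminescence read after 30 min room-temperature HDAC-Glo incubation measures cellular class I/II HDAC activity. Compounds were applied for 2 hr at 37 C to HCT-116 wild-type cells seeded the day before.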

[6] = qHTS assay to identify small molecule HDAC inhibitors - cell viability counter screen (AID 1259365); further: series mostly up to about 92 µM; nearly all actives have a fitted effect of over 50% in size
How it was run: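 To flag cytotoxic hits, 1,500 wild-type HCT-116 cells per well, plated the day before, receive test compounds for 2hr at 37 C before CellTiter-Glo reagent and a luminescence read.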

[7] = qHTS assay to identify small molecule agonists of the sonic hedgehog signaling (Shh) pathway - cell viability counter screen (AID 1259366); further: nearly all actives have a fitted effect of over 50% in size
How it was run: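 Fluorescence from CellTiter-Fluor reports live cells in this counter screen. NIH/3T3-derived Gli1-Luc reporter cells receive test compounds for 24hr at 37C; reagent goes in at 23hr.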

[8] = qHTS assay to identify small molecule antagonists of the sonic hedgehog signaling (Shh) pathway - cell viability counter screen (AID 1259367); further: nearly all actives have a fitted effect of over 55% in size
How it was run: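 Tox21 library chemicals were tested on a Gli1-Luc NIH/3T3 clone (2,000 cells/well) stimulated by conditioned medium; viability was quantified as fluorescence from CellTiter-Fluor reagent added at 23 hr.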

[9] = qHTS assay to identify small molecule agonists of the sonic hedgehog signaling (Shh) pathway (AID 1259368; calls by dose curve;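 further: NIH/3T3-derived 3T3Gli1-Luc cells carrying a stable Gli1-driven firefly luciferase reporter; series mostly up to about 92 µM; nearly all actives have a fitted effect of over 15% in size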)
How it was run: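 Luminescence was read after 30 min at room temperature with luciferase reagent. Before that, 3T3Gli1-Luc cells (NIH/3T3 clone, stable Gli1-Luc reporter; 2,000/well) were exposed to compounds for 24 hr at 37C, 5% CO2, compounds being added 4 hr post-plating.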

[10] = qHTS assay to identify small molecule agonists of the androgen receptor (AR) signaling pathway in the presence of an antagonist - cell viability counter screen (AID 1259379);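 further: MDA-kb2 human breast cancer cells carrying an MMTV luciferase reporter; series mostly up to about 92 µM; nearly all actives have a fitted effect of over 25% in size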
How it was run: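 Cytotoxicity counter-screen run in the same wells as the nilutamide-challenged (3.0 µM final) AR agonist assay in MDA-kb2 cells. Compounds tested at 15 concentrations for 16 h, 37 °C without CO2; CellTiter-Fluor fluorescence read.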

[11] = qHTS assay to identify small molecule agonists of the estrogen receptor beta (ER-beta) signaling pathway - cell viability counter screen (AID 1259380); further: nearly all actives have a fitted effect of over 30% in size
How it was run: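 Cell viability counter screen: CellTiter-Glo luminescence (30 min, room temperature) measured in the same wells as the beta-lactamase readout, after 16 hr compound exposure at 37C of ER-beta-bla HEK293T cells in 2% charcoal-stripped FBS medium.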

[12] = biological target: Androgen receptor (Homo sapiens) (UniProt P10275); assay: qHTS assay to identify small molecule agonists of the androgen receptor (AR) signaling pathway in the presence of an antagonist (AID 1259381; calls by dose curve; further: nearly all actives have a fitted effect of over 15% in size)
How it was run: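 Agonist-mode confirmation run against 3.0 uM final nilutamide: compounds titrated at 15 concentrations onto MDA-kb2 MMTV-luciferase reporter cells. Luminescence measured with ONE-Glo following 16 hr incubation, 37C, 0% CO2.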

[13] = biological target: Estrogen receptor (Homo sapiens) (UniProt P03372); assay: qHTS assay to identify small molecule agonists of the estrogen receptor alpha (ER-alpha) signaling pathway in the presence of an antagonist (AID 1259383; calls by dose curve; further: top concentration of the series differs between compounds; nearly all actives have a fitted effect of over 15% in size)
How it was run: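 Agonist-mode confirmation run in the presence of 10.0nM (final) ICI-182,780 antagonist. The reporter was ERE-driven luciferase in VM7Luc4E2 cells, grown in charcoal-stripped serum. Cells were exposed to 15-concentration compound series for 22hr, then ONE-Glo luminescence was read.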

[14] = qHTS assay to identify small molecule phospholipidosis (PLD) inducers (AID 1259344; active means well fitted curve in the direction sought with a large enough effect; an effect the other way counts as inactive or inconclusive)
How it was run: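 Image-based: LipidTOX Red pit count/intensity per well and per cell; HepG2, 24 h compound at 37 C, PFA fixation, Hoechst counterstain.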

[15] = qHTS assay to identify small molecule antagonists of the sonic hedgehog signaling (Shh) pathway (AID 1259369; calls by dose curve; further: nearly all actives have a fitted effect of over 45% in size)
How it was run: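 Antagonist mode: compound added to 3T3 Gli1-Luc cells followed by conditioned-medium stimulation, 24 h at 37 C, 5% CO2. Inhibition taken as loss of Gli1-driven luciferase luminescence.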

[16] = biological target: Estrogen receptor beta (Homo sapiens) (UniProt Q92731); assay: qHTS assay to identify small molecule agonists of the estrogen receptor beta (ER-beta) signaling pathway (AID 1259377; active means well fitted activation curve with a large enough effect in the signal ratio in the repeat runs, not every such curve was filed as active; the % refers to the signal ratio)
How it was run: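 Screening used GripTite ER-beta-UAS-bla cells held in 2% charcoal-stripped FBS medium. After overnight (16 hr) compound incubation at 37C, beta-lactamase activity was detected with a FRET substrate by fluorescence.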

[17] = biological target: Estrogen receptor beta (Homo sapiens) (UniProt Q92731); assay: qHTS assay to identify small molecule antagonists of the estrogen receptor beta (ER-beta) signaling pathway (AID 1259378; active means well fitted inhibition curve with a large enough effect in the signal ratio in the repeat runs, not every such curve was filed as active; the % refers to the signal ratio)
How it was run: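 ER-beta-UAS-bla HEK293T cells in 2% charcoal-stripped FBS medium treated with compound plus 1nM final 17-beta-estradiol for 16 hr at 37C. Beta-lactamase reporter read by FRET substrate fluorescence after 2 hours at room temperature.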

[18] = qHTS assay to identify small molecule antagonists of the estrogen receptor beta (ER-beta) signaling pathway - cell viability counter screen (AID 1259382); further: series mostly up to about 92 µM; nearly all actives have a fitted effect of over 55% in size
How it was run: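 Cytotoxicity was measured in the same wells by CellTiter-Glo luminescence after 30 min at room temperature. Cells were ER-beta-bla HEK293T in charcoal-stripped serum, given compound together with 1 nM E2 and incubated 16 h at 37C.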

[19] = qHTS assay to identify small molecule agonists or antagonists of the thyroid stimulating hormone receptor (TSHR) signaling pathway - wild type cell line counter screen (AID 1259384; calls by dose curve)
How it was run: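 Wild-type Hek293 cells, 800/well, 18 h at 37C, then compound with Ro20-1724 for 30 min RT. cAMP by HTRF (cAMP-d2/anti-cAMP cryptate), 1 h RT, fluorescence read. 15 concentrations, triplicates.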

[20] = biological target: Thyrotropin receptor (Homo sapiens) (UniProt P16473); assay: qHTS assay to identify small molecule antagonists of the thyroid stimulating hormone receptor (TSHR) signaling pathway (AID 1259385; calls by dose curve; further: nearly all actives have a fitted effect of over 20% in size)
How it was run: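 TSHR-HEK293 cells (800/well) plated 18 h, then compounds with Ro20-1724 and TSH at 1.5 ng/mL final, 30 min at room temperature. cAMP quantified by HTRF (cAMP-d2/anti-cAMP-cryptate, 1 h); 15 concentrations in triplicate.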

Measured: Potency

Estrogen receptor (Homo sapiens), sequence (P03372 whole entry, looked up): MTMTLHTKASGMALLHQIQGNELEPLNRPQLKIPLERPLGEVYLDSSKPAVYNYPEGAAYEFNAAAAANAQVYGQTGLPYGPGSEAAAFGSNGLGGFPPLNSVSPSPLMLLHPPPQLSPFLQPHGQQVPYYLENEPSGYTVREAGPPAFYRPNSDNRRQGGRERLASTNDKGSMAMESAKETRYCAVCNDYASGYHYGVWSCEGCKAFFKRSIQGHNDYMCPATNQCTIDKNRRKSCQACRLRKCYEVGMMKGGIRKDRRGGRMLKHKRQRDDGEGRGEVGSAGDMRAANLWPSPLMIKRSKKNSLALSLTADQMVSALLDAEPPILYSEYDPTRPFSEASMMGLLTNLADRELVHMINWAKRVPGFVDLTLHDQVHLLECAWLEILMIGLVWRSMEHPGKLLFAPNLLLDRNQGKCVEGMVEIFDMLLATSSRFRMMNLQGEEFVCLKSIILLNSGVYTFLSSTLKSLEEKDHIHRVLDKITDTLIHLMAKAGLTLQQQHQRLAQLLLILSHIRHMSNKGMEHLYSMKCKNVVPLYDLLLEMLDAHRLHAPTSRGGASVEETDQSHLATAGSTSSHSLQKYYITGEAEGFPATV
Thyrotropin receptor (Homo sapiens), sequence (P16473 whole entry, looked up): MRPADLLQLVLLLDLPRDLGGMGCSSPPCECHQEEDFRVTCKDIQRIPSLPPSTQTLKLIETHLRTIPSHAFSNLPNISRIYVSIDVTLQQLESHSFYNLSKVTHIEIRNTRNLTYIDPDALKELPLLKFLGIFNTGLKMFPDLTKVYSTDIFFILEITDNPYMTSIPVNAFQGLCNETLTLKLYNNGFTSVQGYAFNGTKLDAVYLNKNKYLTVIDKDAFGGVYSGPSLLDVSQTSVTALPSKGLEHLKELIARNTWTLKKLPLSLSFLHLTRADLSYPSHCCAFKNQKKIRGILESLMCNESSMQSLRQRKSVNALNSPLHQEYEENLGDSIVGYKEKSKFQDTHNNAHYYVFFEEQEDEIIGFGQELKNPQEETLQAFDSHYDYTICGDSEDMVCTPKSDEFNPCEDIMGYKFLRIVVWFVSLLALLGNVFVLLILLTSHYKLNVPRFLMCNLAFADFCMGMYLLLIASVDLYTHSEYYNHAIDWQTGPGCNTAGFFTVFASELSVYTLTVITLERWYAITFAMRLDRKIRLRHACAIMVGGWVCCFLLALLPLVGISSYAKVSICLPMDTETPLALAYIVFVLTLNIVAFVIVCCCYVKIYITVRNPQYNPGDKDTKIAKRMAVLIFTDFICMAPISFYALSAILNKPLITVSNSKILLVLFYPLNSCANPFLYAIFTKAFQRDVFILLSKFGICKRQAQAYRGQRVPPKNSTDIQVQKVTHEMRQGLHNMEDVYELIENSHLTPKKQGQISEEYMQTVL
Estrogen receptor beta (Homo sapiens), sequence (Q92731 whole entry, looked up): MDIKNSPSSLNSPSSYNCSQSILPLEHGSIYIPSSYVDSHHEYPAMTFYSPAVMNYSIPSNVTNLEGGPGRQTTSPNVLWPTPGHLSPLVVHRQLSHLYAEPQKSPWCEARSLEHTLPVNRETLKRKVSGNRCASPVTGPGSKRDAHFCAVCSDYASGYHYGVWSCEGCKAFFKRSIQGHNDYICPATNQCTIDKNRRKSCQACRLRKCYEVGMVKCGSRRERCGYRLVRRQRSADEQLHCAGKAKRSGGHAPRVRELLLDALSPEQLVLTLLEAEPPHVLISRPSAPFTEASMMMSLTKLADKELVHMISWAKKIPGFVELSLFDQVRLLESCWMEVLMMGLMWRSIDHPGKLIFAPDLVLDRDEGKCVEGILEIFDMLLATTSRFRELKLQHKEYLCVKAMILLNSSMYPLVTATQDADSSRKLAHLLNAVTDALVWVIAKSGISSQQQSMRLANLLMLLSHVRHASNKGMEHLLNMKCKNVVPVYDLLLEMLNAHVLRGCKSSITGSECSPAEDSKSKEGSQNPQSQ
Androgen receptor (Homo sapiens), sequence (P10275 whole entry, looked up): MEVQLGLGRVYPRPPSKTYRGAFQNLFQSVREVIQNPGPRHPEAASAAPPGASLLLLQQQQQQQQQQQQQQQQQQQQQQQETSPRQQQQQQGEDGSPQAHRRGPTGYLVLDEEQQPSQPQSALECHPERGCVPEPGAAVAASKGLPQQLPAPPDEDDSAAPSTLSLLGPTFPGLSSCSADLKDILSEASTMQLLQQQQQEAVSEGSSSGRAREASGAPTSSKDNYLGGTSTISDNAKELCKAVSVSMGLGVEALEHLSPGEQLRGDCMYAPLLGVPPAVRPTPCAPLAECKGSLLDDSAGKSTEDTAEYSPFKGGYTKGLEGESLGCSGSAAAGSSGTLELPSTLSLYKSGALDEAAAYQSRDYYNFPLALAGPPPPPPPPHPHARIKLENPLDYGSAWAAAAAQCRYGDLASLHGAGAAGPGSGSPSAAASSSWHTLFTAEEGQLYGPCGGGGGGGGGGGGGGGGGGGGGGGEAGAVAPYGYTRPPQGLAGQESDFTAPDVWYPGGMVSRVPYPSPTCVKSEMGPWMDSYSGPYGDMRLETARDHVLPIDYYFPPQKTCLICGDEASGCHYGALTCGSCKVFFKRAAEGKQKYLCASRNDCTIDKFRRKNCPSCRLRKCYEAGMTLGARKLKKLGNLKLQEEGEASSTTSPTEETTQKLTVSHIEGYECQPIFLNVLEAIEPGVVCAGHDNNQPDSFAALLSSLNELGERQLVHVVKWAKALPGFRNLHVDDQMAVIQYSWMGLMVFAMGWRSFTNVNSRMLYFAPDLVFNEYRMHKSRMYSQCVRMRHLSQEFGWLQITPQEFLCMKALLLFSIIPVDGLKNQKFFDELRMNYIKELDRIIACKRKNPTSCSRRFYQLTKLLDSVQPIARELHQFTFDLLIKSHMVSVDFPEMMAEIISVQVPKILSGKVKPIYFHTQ

O=C1c2ccccc2C(=O)N1CCl
inactive: [1] | [2] | [3] | [4] | [5] | [6] | [7] | [8] | [9] | [10] | [11] | [12] | [13]

Nc1ncnc(Nc2ccccc2)n1
active: [5] 10.6 µM
inactive: [1] | [2] | [4] | [14] | [6] | [7] | [8] | [9] | [15] | [16] | [17] | [10] | [11] | [18] | [13] | [19] | [20]

CC1(CO)CN(c2ccccc2)NC1=O (configuration not stated)
active: [5] 24.3 µM
inactive: [1] | [2] | [3] | [6] | [7] | [8] | [9] | [15] | [10] | [12] | [19]

C[C@@H](Oc1ccc(CNC(=O)c2cccnc2Oc2ccc3c(c2)OCO3)c(F)c1)C(=O)O
inactive: [1] | [2] | [4] | [5] | [6] | [7] | [8] | [9] | [15] | [16] | [17] | [10] | [11] | [18] | [13]

CN(C)C(=O)CNC(=O)Cc1ccccc1
inactive: [1] | [2] | [4] | [14] | [5] | [6] | [7] | [9] | [15] | [16] | [17] | [11] | [18] | [13] | [19] | [20]

CC(=C(CCOC(=O)C(C)C)SSC(CCOC(=O)C(C)C)=C(C)N(C=O)Cc1cnc(C)nc1N)N(C=O)Cc1cnc(C)nc1N
inactive: [1] | [2] | [4] | [14] | [5] | [6] | [7] | [8] | [9] | [16] | [17] | [10] | [11] | [13] | [19] | [20]

Cc1cc2cc3c(C)cc(=O)oc3c(C)c2o1
inactive: [1] | [2] | [4] | [14] | [5] | [6] | [7] | [8] | [9] | [15] | [11] | [18] | [13] | [19] | [20]

O=C1c2cccc3c2[C@H](CCC3)CN1[C@@H]1CN2CCC1CC2
inactive: [1] | [2] | [4] | [14] | [5] | [6] | [9] | [10] | [18] | [13] | [19] | [20]
